Assay results published in PubChem BioAssay AID1159580 (chemical genetic matrix, 2015).
Hit rate of the full screen: of about 5,500 compounds, about 2,000 (36%) were called active. Another 18% or so got no clear call; they are omitted. Cut-off read from the data, not from the text of the source: active = normalized growth mostly below about 0.91 (no sharp cut-off); inconclusive = no clear call, values can overlap the other calls; inactive = mostly above about 0.92. The list shows a part of the results.

Test: chemical genetic growth profiling, strain panel (AID 1159580);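 note: tested at 20 µM; growth read once vehicle control cultures reached saturation at 30 °C; 1 = growth at the plate median or of vehicle wells; lower values mean less growth of the strain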
Conditions: S. cerevisiae deletion strains, growth OD
[1] = locus YAL013W, strain DEP1, stronger effect = lower value
[2] = locus YAL040C, strain CLN3, stronger effect = lower value
[3] = locus YDR363W, strain ESC2, stronger effect = lower value
[4] = locus YER002W, strain NOP16, stronger effect = lower value
[5] = locus YNL175C, strain NOP13, stronger effect = lower value
[6] = locus YNL197C, strain WHI3, stronger effect = lower value
[7] = locus YNL224C, strain SQS1, stronger effect = lower value
[8] = locus YOR083W, strain WHI5 (second series), stronger effect = lower value

Measured: normalized growth

O=c1[nH]c(=O)n([C@H]2C[C@H](O)[C@@H](CO)O2)cc1Br
inactive: [1] 1 | [2] 1.08 | [3] 1.01 | [4] 1.01 | [5] 1 | [6] 1 | [7] 1 | locus YNL322C, strain KRE1, stronger effect = lower value 1.02 | [8] 0.991

Nc1ncnc2c1ncn2[C@@H]1O[C@H](COP(=O)(O)OP(=O)(O)OP(=O)(O)OP(=O)(O)OC[C@@H]2O[C@H](n3cnc4c(N)ncnc43)C(O)[C@@H]2O)[C@H](O)C1O (some centres not stated)
inactive: [1] 1 | [2] 1.01 | locus YCL061C, strain MRC1 (second series), stronger effect = lower value 0.992 | [3] 1.04 | [4] 1.03 | locus YGR229C, strain SMI1, stronger effect = lower value 1.03 | locus YMR307W, strain GAS1, stronger effect = lower value 1.03 | locus YNL153C, strain GIM3, stronger effect = lower value 0.993 | [5] 0.997 | [6] 0.974 | [7] 1 | [8] 0.996 | locus YPL241C, strain CIN2, stronger effect = lower value 0.999
